# Results from PubChem BioAssay AID1445 (SRMLSC, 2008).
# Screen size: about 220,000 compounds; about 910 (0.41%) were called active.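 How the source made its calls: active means primary inhibition above the hit cutoff, then over 50% inhibition at one or more dose response concentrations (cut at about 23% in these data, passing the limit was not always enough); inconclusive means conflicting primary data, or primary hits not chosen for dose response; inactive means low primary inhibition, or under 50% at every dose.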 This excerpt belongs to a sample that is enriched for actives. Results with a measured potency or affinity are listed apart.
# Target: Aminopeptidase N (Plasmodium falciparum (isolate 3D7)) (UniProt O96935)
# Test: malaria alanyl aminopeptidase activity blockers – biochemical, fluorogenic H-Leu-NHMec substrate, 1536-well (AID 1445);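 further: plate controls were DMSO full reaction for no effect and no enzyme background for full effect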
# Conditions: recombinant M1AAP, H-Leu-NHMec fluorogenic kinetic assay; at 30 µM, stronger effect = higher value unless noted
# Sequence of Aminopeptidase N (Plasmodium falciparum (isolate 3D7)) (O96935 whole entry, looked up): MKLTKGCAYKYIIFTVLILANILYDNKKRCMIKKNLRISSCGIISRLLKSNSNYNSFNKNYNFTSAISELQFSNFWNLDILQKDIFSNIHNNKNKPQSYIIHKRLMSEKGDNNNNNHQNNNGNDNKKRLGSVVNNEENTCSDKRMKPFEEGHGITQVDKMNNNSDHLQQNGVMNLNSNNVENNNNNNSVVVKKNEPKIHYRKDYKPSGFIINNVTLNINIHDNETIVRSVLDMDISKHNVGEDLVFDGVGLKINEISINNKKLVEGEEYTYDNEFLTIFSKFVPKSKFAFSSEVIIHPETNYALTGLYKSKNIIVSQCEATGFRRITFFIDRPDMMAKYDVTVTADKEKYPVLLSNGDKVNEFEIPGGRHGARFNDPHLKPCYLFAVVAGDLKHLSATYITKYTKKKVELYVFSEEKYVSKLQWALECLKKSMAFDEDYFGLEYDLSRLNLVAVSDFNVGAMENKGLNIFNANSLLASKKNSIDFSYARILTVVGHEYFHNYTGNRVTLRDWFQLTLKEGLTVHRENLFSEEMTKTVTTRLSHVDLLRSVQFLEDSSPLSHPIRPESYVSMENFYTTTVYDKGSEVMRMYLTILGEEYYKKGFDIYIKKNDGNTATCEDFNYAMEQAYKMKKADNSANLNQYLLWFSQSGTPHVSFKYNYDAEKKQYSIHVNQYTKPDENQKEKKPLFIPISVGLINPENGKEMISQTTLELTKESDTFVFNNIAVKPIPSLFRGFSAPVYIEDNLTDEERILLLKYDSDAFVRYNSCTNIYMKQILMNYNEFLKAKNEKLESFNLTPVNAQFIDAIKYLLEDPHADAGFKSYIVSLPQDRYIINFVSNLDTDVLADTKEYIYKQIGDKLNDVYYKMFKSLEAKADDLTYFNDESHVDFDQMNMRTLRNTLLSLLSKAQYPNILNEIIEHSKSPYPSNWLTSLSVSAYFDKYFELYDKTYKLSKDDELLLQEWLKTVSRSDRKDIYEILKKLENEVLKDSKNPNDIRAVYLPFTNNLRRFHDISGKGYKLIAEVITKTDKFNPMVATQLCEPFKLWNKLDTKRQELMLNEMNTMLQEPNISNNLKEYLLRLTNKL
row,SMILES,inhibition
1,O=C(Nc1ccc(-n2cnnn2)cc1)C1CCCN1C(=O)NC1CCCCC1 (stereo not drawn),3.93% (inactive)
2,COC(=O)c1cc(NC(=S)N2CCN(C(=O)C3CCCO3)CC2)cc(C(=O)OC)c1 (stereo not drawn),-0.88% (inactive)
3,Cc1ccc(C(=O)NCC(=O)OCC(=O)NCCc2ccccc2)s1,0.53% (inactive)
4,C=CCOC(=O)C1=C[C@@H](c2coc3ccccc3c2=O)C[C@@H](OCc2ccc(CO)cc2)O1,6.22% (inactive)
5,CC(=O)Nc1ccc(NC(C)=O)s1,2.97% (inactive)
6,Cc1cccc(C(=O)Oc2ccc(/C=N/NC(=O)c3ccccc3O)cc2)c1,3.44% (inactive)
7,N#CCCN(CCC#N)C(=O)c1ccc(Cl)cc1,0.66% (inactive)
8,COc1ccc(NC(=O)C23CC4CC(C2)CC(c2ccccc2)(C4)C3)c(OC)c1,-2.32% (inactive)
9,COC(=O)/C(=C\Nc1cccc(Cl)c1C)c1ncc(C(F)(F)F)cc1Cl,-7.97% (inactive)
10,CC(=O)c1ccccc1OC(=O)c1c(F)cccc1F,3.59% (inactive)
11,NC(=O)C(=O)N/N=C/c1c(F)c(F)c(F)c(F)c1F,13.6% (inactive)
12,Oc1c(Cl)cc(Cl)c2cccnc12,-7.26% (inactive)
13,COc1ccc(C(=O)O/N=C(\N)Cc2ccc([N+](=O)[O-])cc2)c(OC)c1,5.06% (inactive)
14,FC(F)(F)c1nc2ccccc2[nH]1,-1.24% (inactive)
15,O=C(CCNC(=O)c1ccccc1)N=Nc1c(O)[nH]c2ccccc12,14% (inactive)
16,Cn1cc(/C=N/NC(=O)c2cc3cc(Br)ccc3o2)c2ccccc21,4.78% (inactive)
17,O=S(=O)(Nc1ccc2c(c1)OCCO2)c1cccs1,-2.25% (inactive)
18,CC(/C=C/c1ccccc1)=N\NC(=O)c1cc(C)nc2ccccc12,7.74% (inactive)
19,COc1ccc(CC(=O)N/N=C/c2ccc(-c3ccc(F)cc3)o2)cc1OC,6.71% (inactive)
20,CCN(CC)c1nc2ccccc2nc1-n1nc(C)cc1C,25.1% (active)
21,CCOc1ccc(OCCCC(=O)NC2=NCCS2)cc1,-1.08% (inactive)
22,Cc1ccc(C(=O)C2=C(O)C(=O)N(Cc3ccccc3)C2c2cccnc2)o1 (stereo not drawn),15.2% (inactive)
23,CCOC(=O)C(=O)Nc1nnc(SCc2ccc(F)cc2)s1,2.28% (inactive)

row,SMILES,inhibition
1,O=C(O)CC1=C(Nc2ccccc2)C(=O)N(c2ccccc2)C1c1ccc(F)cc1 (stereo not drawn),-3.54% (inactive)
2,CC(C)CC(C(=O)NCc1ccccn1)N1C(=O)c2ccccc2C1=O (stereo not drawn),13.1% (inactive)
3,Cc1ccccc1N=CC1=C(O)c2ccccc2C1=O,4.59% (inactive)
4,Cc1ccc(Cn2c(O)c(N=O)c3ccccc32)cc1,4.37% (inactive)
5,CCOCCCNS(=O)(=O)c1ccc(OC)c(Cl)c1Cl,-1.01% (inactive)
6,COc1ccc(-n2c(NC(=O)c3ccc(Br)o3)c(C#N)c3nc4ccccc4nc32)cc1,1.59% (inactive)
7,Cc1cccc2cc(C(c3nnnn3CC3CCCO3)N3CCc4ccccc4C3)c(=O)[nH]c12 (stereo not drawn),12.2% (inactive)
8,CCCCC(=O)NC(NC(=O)CCCC)c1ccc(OCC(C)C)c(OC)c1,4.4% (inactive)
9,O=Cc1ccc2cccnc2n1,3.17% (inactive)
10,CS(=O)(=O)N(Cc1ccc(C(=O)NC2CCCCC2O)cc1)c1ccccc1 (stereo not drawn),4.69% (inactive)
11,CC1(C)CC(=O)C2=C(C1)Nc1ccccc1NC2c1ccccn1 (stereo not drawn),8.61% (inactive)
12,CC(=O)Nc1scc(C)c1-c1nc2ccccc2s1,2.48% (inactive)
13,C=CCn1c(COc2ccc(Cl)cc2)nnc1SCC(=O)N/N=C/c1cccc(O)c1,6.07% (inactive)
14,CC(C)COc1ccc(/C=C2/Sc3ccccc3C2=O)cc1,-0.23% (inactive)
15,O=C(CN1CCN(Cc2ccc(Cl)cc2)C1=O)NCCN1CCCC1,1.07% (inactive)
16,CCN(CC)CCCOC(=O)c1ccc(OC)cc1O,1.55% (inactive)
17,Cc1ccc(NC(=O)C(=O)NN)cc1,3.55% (inactive)
18,CC1CCCN(Cc2c(O)ccc3c(=O)c(-c4nc5ccccc5s4)c(N)oc23)C1 (stereo not drawn),24.6% (active)
19,CCN1C(=O)/C(=C2\SC(=S)N(CC3CCCO3)C2=O)c2ccccc21 (stereo not drawn),2.68% (inactive)
20,O=c1cc(-c2ccccc2Cl)oc2c(NS(=O)(=O)c3ccccc3C(F)(F)F)ccc(O)c12,10.4% (inactive)
21,O=C(CCCN1C(=O)/C(=C\c2ccco2)SC1=S)Nc1ccc2ccccc2c1,11.9% (inactive)
22,O=C(NC(Cc1ccccc1)c1nc2ccccc2[nH]1)C1CC(=O)N(c2ccc3c(c2)OCCO3)C1 (stereo not drawn),26% (active)
23,CCN(CC)CCOC(=O)c1cccc2c1-c1ccccc1C2O (stereo not drawn),1.02% (inactive)

row,SMILES,inhibition
1,Cc1ccc(-n2c(P(C)(=O)O)nc3ccccc32)cc1,-0.56% (inactive)
2,COc1ccccc1CNC(=O)C1CCCN(S(=O)(=O)c2cnc[nH]2)C1 (stereo not drawn),23.9% (active)
3,CC1CCCCC1NC(=O)CSc1nnnn1-c1ccccc1 (stereo not drawn),2.02% (inactive)
4,FC(F)(F)c1cc(-c2cccs2)nc2cc(-c3cccs3)nn12,2.78% (inactive)
5,O=C(/C=C/c1cccc([N+](=O)[O-])c1)NCc1ccc2c(c1)OCO2,6.01% (inactive)
6,COc1ccc(S(=O)(=O)N2CCC(C(=O)NCc3cccs3)CC2)cc1,6.28% (inactive)
7,CC(=O)c1ccc(NC(=O)CSc2nnc(-c3ccco3)c(-c3ccco3)n2)cc1,9.65% (inactive)
8,CCC1CCc2[nH]nc(C(=O)O)c2C1 (stereo not drawn),7.24% (inactive)
9,COc1cc(C)nc(N2CCCC(C(=O)Nc3cccc(Cl)c3Cl)C2)n1 (stereo not drawn),1.36% (inactive)
10,O=C(NC1CCCC1)C1CCC(=O)N1C1CCCC1 (stereo not drawn),6.41% (inactive)
11,CCN(C(=O)CSc1n[nH]c(-c2cccs2)n1)C1CCS(=O)(=O)C1 (stereo not drawn),-0.17% (inactive)
12,Brc1ccccc1-c1csnn1,2.07% (inactive)
13,COc1cc(/C=C/C(=O)O)cc(S(=O)(=O)Nc2cccc(SC)c2)c1OC,9.82% (inactive)
14,Cc1ccc(C(=O)Nc2nc(=O)n(C(=O)C3CC3)s2)cc1,4.6% (inactive)
15,Cc1ccccc1C(=O)OCc1nnc(-c2ccc(Cl)cc2)o1,1.13% (inactive)
16,Cn1c(=O)c2c(nc(SCCN3CCOCC3)n2Cc2ccccc2)n(C)c1=O,7.6% (inactive)
17,Cc1cc([N+](=O)[O-])ccc1NC(=S)NC(=O)Cc1ccccc1,23.7% (active)
18,CCn1c(SCC(=O)Nc2ccccc2C)nc2nc3c(cc2c1=O)COC(C)(C)C3,13.2% (inactive)
19,O=c1c2ccccc2nc(SCc2cc(F)ccc2F)n1C1CCCC1,6.96% (inactive)
20,O=c1c2ccccc2nc(COc2ccccc2)n1/N=C/c1ccc(O)c(O)c1,14.6% (inactive)
21,Cc1ccc2cc(CN(Cc3ccco3)S(=O)(=O)c3c(C)ccc4nsnc34)c(=O)[nH]c2c1,8.06% (inactive)
22,CCOC(=O)c1cc(-c2cccc([N+](=O)[O-])c2)n[nH]1,0.83% (inactive)
